In PubChem BioAssay (Tox21):
Results filed as inconclusive are left out. Calls of active or inactive are those of the source. Calls come from the whole dose curve.

assay: qHTS assay for small molecule disruptors of the mitochondrial membrane potential - cell viability (AID 720634); conditions: HepG2 viability, ATP luminescence (CellTiter-Glo), 1 h; series mostly up to 83.2 µM; activity change, negative = cytotoxicity: at the top concentration;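 note: human HepG2 liver cancer cells; nearly all actives have a fitted effect of over 20% in size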
Text: U.S. Tox21 Program National Center for Advancing Translational Sciences [NCATS] NIH Chemical Genomics Center [NCGC] U.S. Environmental Protection Agency [EPA] National Institutes of Environmental Health Sciences [NIEHS] National Toxicology Program [NTP] U.S. Food and Drug Administration [FDA] Tox21 Assay Overview: Mitochondrial membrane potential (MMP), one of the parameters for mitochondrial function, is generated by mitochondrial electron transport chain that creates an electrochemical gradient by a series of redox reactions. This gradient drives the synthesis of ATP, a crucial molecule for various cellular processes. Measuring MMP in living cells is commonly used to assess the effect of chemicals on mitochondrial function; decreases in MMP can be detected using lipophilic cationic fluorescent dyes. […] The dye accumulates in the mitochondria of healthy cells as aggregates, with red fluorescence. The mitochondrial potential decreases and the dye could not accumulate in the mitochondria and remains in the cytoplasm in monomers, with green fluorescence. In addition to the mitochondrial potential assay, these cells were also used to test the cytotoxicity by determining the cell viability in the culture based on the quantitation of ATP present. The cytotoxicity was measured in the same assay well of MMP assay.
Tox21 Assay Protocol Summary: 2,000 HepG2 cells in 5 uL/well were dispensed into black, clear-bottom 1536-well plates using a Multidrop Combi (Thermo Scientific) dispenser. The assay plates were incubated for an overnight at 37 C to allow cells to attach to the wells, followed by the transfer of 23 nL compound or DMSO vehicle by a pin tool (Kalypsys). The plates were incubated for 1 hr at 37 C and 5% CO2, followed by the addition of 5 uL of 2X m-MPI dye into each well using Flying Reagent Dispenser (Aurora Discovery) and then CellTiter-Glo reagent was added at 4 uL/well and incubated 30 min at room temperature. Then luminescence intensity was quantified on a ViewLux CCD-based plate reader.
% is set by controls: 0 for no effect and ±100 for the full control effect.

SMILES | activity change, negative = cytotoxicity | outcome
CCCCCC(=O)OCC | 11.6% (inactive) | 
CCCCCCCCCCCCCCCC(=O)NCCO | -1.36% (inactive) | 
NC(Cc1c[nH]c2ccccc12)C(=O)O (stereo not given) | 7.1% (inactive) | 
CC(=O)Nc1ccc(C)cc1 | 5.77% (inactive) | 
C=CCOc1c(Br)cc(Br)cc1Br | -16.8% (inactive) | 
CN[C@@H]1[C@@H](O)[C@@H](O[C@@H]2[C@H](O)[C@H](O[C@H]3OC(CN)=CC[C@H]3N)[C@@H](N)C[C@H]2N)OCC1(C)O (stereo not given in full) | -6.03% (inactive) | 
Cc1ccc(S(=O)(=O)NC(=O)NC2CCCCCCC2)cc1 | -2.21% (inactive) | 
CCC(=O)c1ccc(O)cc1 | 2.81% (inactive) | 
OC(CCN1CCCCC1)(c1ccccc1)c1ccccc1 | -7.89% (inactive) | 
C=COCCOCCOC=C | 0.535% (inactive) | 
CCCCCCCCCCCCC1CO1 (stereo not given) | -2.83% (inactive) | 
CCCCC[Si](OCC)(OCC)OCC | -22.4% (inactive) | 
C[CH2][Ge]([Cl])([CH2]C)[CH2]C | 8.16% [at 95.3 µM] (inactive) | 
O=C1OC(=O)c2cc(Oc3ccc4c(c3)C(=O)OC4=O)ccc21 | 6.9% (inactive) | 
Nc1cc(S(=O)(=O)O)ccc1S(=O)(=O)O | 12.1% (inactive) | 
CCc1nccnc1C | 8.68% (inactive) | 
CC(CC(=O)O)CC(C)(C)C (stereo not given) | 10.5% (inactive) | 
CCCCCCCCOC(C)=O | -12.2% (inactive) | 
CCCCCCCCC(=O)OCC | 5.83% (inactive) | 
C=C(C)C(=O)OCCCCCCOC(=O)C(=C)C | 4.43% (inactive) | 

SMILES | activity change, negative = cytotoxicity | outcome
Cc1nc(C)nc(N2C[C@@H](C)N(c3ccnc([C@@H](C)O)n3)[C@@H](C)C2)n1 | 4.86% (inactive) | 
COC(OC)C(C)c1ccccc1 (stereo not given) | 1.96% (inactive) | 
c1ccc(CNc2ncnc3nc[nH]c23)cc1 | -19.7% (inactive) | 
NC(=O)NC(=O)Cc1ccccc1 | 9.57% (inactive) | 
CNC(=O)C(c1ccccc1)c1ccccc1 | 4.29% (inactive) | 
CC1=CC[C@H](CC=O)C1(C)C | 7.83% (inactive) | 
CC(C)COC(=O)CC(C(=O)OCC(C)C)S(=O)(=O)O (stereo not given) | 13.3% (inactive) | 
CC(=O)OCCCc1ccccc1 | 3.78% (inactive) | 
CCNC(=O)/C=C/c1cccc(Br)c1 | -7.05% (inactive) | 
CCCOC(=O)CCCCC(=O)OCCC | 11.6% (inactive) | 
CCCCCCCCCCCCOC(C)=O | 9.13% (inactive) | 
CC(C)CCCC(C)CC=O (stereo not given) | 14.1% (inactive) | 
O=C1NC2NC(=O)NC2N1 (stereo not given) | 9.18% (inactive) | 
CCN(CCO)c1cccc(C)c1 | -0.941% (inactive) | 
CC(=O)c1ccc(OCC(=O)N2CCCCC2)cc1 | -11.7% (inactive) | 
CCCCCCCC/C=C\CCCCCCCC(=O)OC[C@@H](O)[C@H]1OC[C@H](O)[C@H]1O |  | inactive
CC(C)=CC(C)(C)C | 7.56% (inactive) | 
C=C[Si](C)(C)O[Si](C)(C)C=C | 7.55% (inactive) | 
CC1(N)CCC(C(C)(C)N)CC1 (stereo not given) | 3.75% (inactive) | 
CC(C)c1ccccc1O | -16.2% (inactive) | 
